Assay results from the supplement of paper PMC6555819.

tested on: VDR:RXRa (NR concentration 270 nM, RXRa partner concentration 90 nM); test: PBM binding z-score (relative to random genomic background probes); higher = stronger binding; sequences stand for … in GC…GCGATTGACAGCGTAGAATGAAGG
Protocol: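 Protein-binding microarray (Agilent 4x180K custom design, double-stranded 60-nt probes: 5' GC cap, 34-nt variable region, 24-nt constant primer region; full probe sequence given). Purified or IVT nuclear receptor:RXRα heterodimers (3:1 NR:RXRα, mostly 270:90 nM) or homodimers were incubated for 1 h in PBS with 2% milk and no ligand, then detected with Alexa488 antibodies. Fluorescence from o1-orientation probes (~5 replicates averaged) was converted to z-scores against 500 random hg19 background probes. Variable regions are seed direct-repeat (DR0–DR5) sites, all their single-nucleotide variants and half-site ablations.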

Q: Which PBM binding z-score does the source give for ATCTCTAGGTAAAGATGGTTCAGTGAATGCAAAT here?
A: Its PBM binding z-score is 0.607.

Q: Which PBM binding z-score does the source give for TATACAGTGTCAAAGGCCAGAGTACGAATGTCGA here?
A: Its PBM binding z-score is 0.815.

Q: With GCTAGTAGGCCATTTGGGTCACTCAATGACGGGC as the sequence, how does the PBM binding z-score read?
A: The PBM binding z-score was 0.995.

Q: TCTAATTGGTCACGGAGGTCACACACGACGGGTA was tested. Which PBM binding z-score did it give?
A: Its PBM binding z-score is 6.1.

Q: Which PBM binding z-score does the source give for TCATATAGGTAAATGCTAGGTGTAAGTCCGATCT here?
A: Its PBM binding z-score is 0.772.

Q: Which PBM binding z-score does the source give for ATATGTAGGTTAAGGGTCAGTCAGGTTGGTTCGC here?
A: Its PBM binding z-score is 4.37.

Q: TCTCGCAGGCCAGAGGGTCACTCAAGAGGTACGG was tested. Which PBM binding z-score did it give?
A: The PBM binding z-score was 1.79.

Q: For TCGAGTAGGTTAGTCCGGGCATTCAGCCAACATA, which PBM binding z-score is on record?
A: The PBM binding z-score was 0.223.

Q: For CATACAGGGTCTGCTAGGCCAGAGTAGGGACGGC, which PBM binding z-score is on record?
A: The PBM binding z-score was -0.426.

Q: Which PBM binding z-score does the source give for CCTGCTAGCTCATGGTCAGCTAATCTACAGTATG here?
A: The PBM binding z-score was -0.366.

Q: TCTCGGAGGATACGAAGGTCAGAGCTTTCCAGAG was tested. Which PBM binding z-score did it give?
A: The PBM binding z-score was 0.765.

Q: Which PBM binding z-score does the source give for GCAGACAGGTGAAACGCAGGTAAATCAGGGTGGC here?
A: The PBM binding z-score was -0.374.

Q: Which PBM binding z-score does the source give for CGTCAAGGTTCAAGGTAACGTAACAGAAAGCAGC here?
A: The PBM binding z-score was 3.05.

Q: For ACTCGAAGGACAAAGGTCAGAGCTACGCCAGTGA, which PBM binding z-score is on record?
A: Its PBM binding z-score is 2.96.

Q: Which PBM binding z-score does the source give for ACTATTAGTTGACCTAGGGCAACCGATACGACGC here?
A: Its PBM binding z-score is 1.96.

Q: How did the PBM binding z-score turn out when ATATGTAGGTGATCGGGTCATTCAGTTTGCGCAT was run?
A: Its PBM binding z-score is 4.74.

Q: How did the PBM binding z-score turn out when GCTAGTTGGTCAGTAAAAGGTCATACACCGGTCG was run?
A: The PBM binding z-score was 3.69.

Q: GCACACAGGTGAAACGCAGGTAACTCAGGGTGGC was tested. Which PBM binding z-score did it give?
A: The PBM binding z-score was -0.336.

Q: GCTAGCAGTCCATTTGGGTCACTCAATGACGGGC was tested. Which PBM binding z-score did it give?
A: Its PBM binding z-score is 0.562.

Q: Which PBM binding z-score does the source give for ACCGACAGGTGAGTGAAGGTAACTCAGCTGGACG here?
A: Its PBM binding z-score is -0.484.

Q: Which PBM binding z-score does the source give for GGTTGTAGATCAAGGTTAAGAAAGACTAAGCTAA here?
A: The PBM binding z-score was 0.833.

Q: With GGGACGAGGGCATTCGAGTTGATAGCATGGCGAT as the sequence, how does the PBM binding z-score read?
A: The PBM binding z-score was 3.62.

Q: For CCAGACAGGTGAAAGGCAACTCAGTCTGGTACGC, which PBM binding z-score is on record?
A: The PBM binding z-score was -0.108.

Q: With CCTAGTTGGTCAAGGTCACAAACGCTATAGGTAC as the sequence, how does the PBM binding z-score read?
A: The PBM binding z-score was 3.73.

Q: With CGGCAAAGTTCAACTAAGGTAACGTAAAGCACGC as the sequence, how does the PBM binding z-score read?
A: Its PBM binding z-score is 4.67.

Q: With GCTTGTAGATCAAGTTTAAGAAAGACTAAGCTAA as the sequence, how does the PBM binding z-score read?
A: Its PBM binding z-score is -0.096.

Q: For GCACGGAGGACAAGGTCAGAGCTTTGTCCGTAGA, which PBM binding z-score is on record?
A: The PBM binding z-score was 1.34.

Q: How did the PBM binding z-score turn out when CCTAGCAGGCCAATCTGGGGCACTCAAGGCTTGA was run?
A: The PBM binding z-score was -0.786.

Q: With CCTGCTAGGTCAATGGGCAGCTAAAGCAGCTCGC as the sequence, how does the PBM binding z-score read?
A: The PBM binding z-score was 0.356.

Q: Which PBM binding z-score does the source give for ATCTCTAGGTAAGACTCAGTTCAGTCAAGAACGC here?
A: The PBM binding z-score was 0.989.

Q: Which PBM binding z-score does the source give for TCTATTAGTGGAAGGGCAACCGACGAGTCCGTTT here?
A: Its PBM binding z-score is 0.969.

Q: How did the PBM binding z-score turn out when TCATATAGGTAAATGCTAGGTGAAAGCCCGATCT was run?
A: Its PBM binding z-score is 0.543.

Q: How did the PBM binding z-score turn out when TCACCAAGGTGAGCTGAGGTCGTTGATCCAACTC was run?
A: Its PBM binding z-score is 3.97.

Q: ACTAGCAGGCCAAGTTTGGGTCAGTCAAACAAAG was tested. Which PBM binding z-score did it give?
A: Its PBM binding z-score is 0.056.

Q: With GTACCAAGGTGAATAGGTCGTCGATGAGTAGGCG as the sequence, how does the PBM binding z-score read?
A: Its PBM binding z-score is 0.97.

Q: For CCGACTCGGGCAGAAAGGTTACCATACCATCCGG, which PBM binding z-score is on record?
A: The PBM binding z-score was 0.699.

Q: With ACTCGGAGGACAAAGGCCAGAGCTACGCCAGTGA as the sequence, how does the PBM binding z-score read?
A: Its PBM binding z-score is -0.667.

Q: How did the PBM binding z-score turn out when TAGCCTAGCTCATTGGGCCAGTATAGTACGCATC was run?
A: Its PBM binding z-score is -0.69.

Q: For GCGACTGGGGCTAAGCAGGTTACCATAAGGTTGG, which PBM binding z-score is on record?
A: Its PBM binding z-score is -0.0992.

Q: CCTACTGGGCCAAAGGTCAATGATTCCAATGCTC was tested. Which PBM binding z-score did it give?
A: Its PBM binding z-score is 4.04.
